# Several values for one entry are separate records, joined by “and”; a condition that tells them apart may be missing. Equal values may be shown once. Compounds without any hit were thinned out: in the full panel of roughly 83,000, 20% have a hit.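 Each cell line was grown in a 96-well plate and treated with one concentration of compound for 48 hours. Values below 10 were considered active.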 Activity calls are given as the source filed them.
# System: KM12 colon
# Assay: NCI-60 one-dose screen, 48 h (100 = growth as untreated, 0 = no growth, -100 = all killed)
# Details: 1 µM
# Protocol: Growth inhibition of the KM12 human tumor cell line is measured as a screen for anti-cancer activity. Cells are grown in 96 well plates and exposed to the test compound for 48 hours. Compounds are tested at a single concentration, which is 10^-5 M for most compounds. The reported endpoint is percent growth (GI% or GIPRCNT), where numbers from 0 - 100% represent growth inhibition, and numbers from -100% - 0 represent cell death. For example, a value of 40 represents 60% growth inhibition. A value of 0 means no net growth occurred over the course of the experiment. A value of -40 indicates 40% of cells at the beginning of the experiment died by the end of the experiment. A value of -100 means all cells are dead at the end of the experiment.
# NCI-60 Human Tumor Cell Lines Screen was performed using the standard one-dose NCI protocol, which is described in more detail at https://dtp.cancer.gov/discovery_development/nci-60/default.htm.
# Compounds with GIPRCNT values below 10 were considered active. Activity score was based on GIPRCNT using the following formula: […]
# Score is 0 for GIPRCNT values of 100 or above, 50 for GIPRCNT values of 0, and 100 for GIPRCNT values of -100.
row,SMILES,growth
1,CNC(=O)c1cc(Oc2ccc(CC(=O)Nc3cc(C(C)(C)C)nn3C)cc2)ccn1,88.4% (inactive)

# Same assay, conditions: 10 µM
row,SMILES,growth
1,CNC(=O)c1cc(Oc2ccc(CC(=O)Nc3cc(C(C)(C)C)nn3C)cc2)ccn1,58.5% (inactive)
2,CC(C)(C)c1cc(NC(=O)Cc2ccc(-c3cnc4cc(-c5cnn(CCN6CCOCC6)c5)ccc4n3)cc2)no1,8.46% (active)

# Same assay, conditions: 10 µM unless noted
row,SMILES,growth
1,COc1ccc(-c2ncnc3c2ncn3C/C=C/CCl)cc1,85.4% (inactive) and 102% (inactive)
2,CN(C)c1ccc(C(=C2C=CC(=[N+](C)C)C=C2)c2ccccc2Cl)cc1,-94.6% (active) and -87.2% (active)
3,Cc1ncsc1CCO,110% (inactive) and 98.1% (inactive)
4,CC1=NN(c2ccccc2)C(=O)C1C(=O)c1ccccc1 (stereo not given),93.2% (inactive)
5,N=C1N=C(N)CS1,107% (inactive)
6,CC(C)CNC(=O)c1ccccc1C(=O)NC1(C(=O)NCC(C)C)CCCC1,112% (inactive) and 104% (inactive)
7,O=[N+]([O-])c1ccccc1/C=N\Nc1ccccc1,40.6% (inactive) and 36.1% (inactive)
8,CC(=O)C(/C=N/C(N)=O)=C(/C)O,111% (inactive)
9,Cc1cc(-c2ccc(NS(=O)(=O)c3ccccc3)c(C)c2)ccc1NS(=O)(=O)c1ccccc1,72.3% (inactive) and 90.1% (inactive)
10,C=C1C(=O)O[C@H]2[C@H]1CC/C(COC(=O)NC1CCC(O)CC1)=C\CC[C@@]1(C)O[C@@H]21 (stereo not given in full),96.8% (inactive) and 97.9% (inactive)
11,CC(C)Cc1ccc(C(C)C(=O)NCc2ccc(Cn3c(=O)sn(CCCCl)c3=O)cc2)cc1 (stereo not given),95% (inactive) and 4.78% (active)
12,CC(C)N=c1cc2n(-c3ccc(Cl)cc3)c3ccccc3nc-2cc1Nc1ccc(Cl)cc1,12.6% (inactive) and 5.23% (active) and -1.86% (active)
13,CN1C(=O)C(N=Nc2ccc([N+](=O)[O-])cc2)SC1=S (stereo not given),48.2% (inactive) and 52.8% (inactive)
14,O=C(CN1CCN(c2cc3c(cc2F)c(=O)c(C(=O)O)cn3C2CC2)CC1)Nc1ccc(Cl)cc1,82.9% (inactive) and 93.9% (inactive)
15,COc1ccc(/C(C#N)=C/c2ccccn2)cc1,101% (inactive) and 102% (inactive)
16,CC(=O)NC(Cc1ccccc1)C(=O)Oc1ccc2ccccc2c1 (stereo not given),103% (inactive) and 94.8% (inactive)
17,O=C1OC2(c3ccccc31)c1ccc(O)c(O)c1Oc1c2ccc(O)c1O,104% (inactive) and 113% (inactive)
18,COc1cc2c(c(OC)c1OC)-c1ccc(OC)c(=O)cc1[C@@H](NC(C)=O)CC2,-6.61% (active) and 2.96% (active) and -29.9% (active)

row,SMILES,growth
1,Oc1nc(NCCc2ccccc2)sc1/C=C1\C=Nc2ncccc21,9.25% (active) and 13.1% (inactive)
2,O=C(O)c1cc(C(=O)O)cc([N+](=O)[O-])c1,109% (inactive)
3,CCNC(=O)Nc1ccc(-c2nc3c(c(N4CCOC[C@@H]4C)n2)CCN(C2COC2)C3)cc1,47.5% (inactive) and 17.1% (inactive)
4,CCOC(=O)Nc1nc2ccccc2[nH]1,106% (inactive) and 26.2% (inactive)
5,COC(=O)[C@H]1CCCN1C(=O)C1CCCN1C(=O)[C@@H](Cc1ccccc1)NC(=S)Nc1cc(C(F)(F)F)cc(C(F)(F)F)c1 (stereo not given in full),111% (inactive) and 96.5% (inactive)
6,O=[N+]([O-])c1ccc(Oc2ccccc2)cc1,101% (inactive) and 105% (inactive)
7,O=C(O)C1C2C=CC(C2)C1C(=O)O (stereo not given),106% (inactive) and 25.4% (inactive) and 104% (inactive)
8,CCN(CC)CCNc1ccc(C)c2sc3ccccc3c(=O)c12 (tested in a mixture with another compound),32.9% (inactive) and 23.9% (inactive)
9,O=C(Cc1cccc2ccccc12)N/N=C/c1ccc2c(c1)CCC2,54.3% (inactive)
10,Clc1ccc(SSc2ccc(Cl)cc2)cc1,107% (inactive)
11,O=C1NC(=O)C2(CCc3ccccc32)N1 (stereo not given),100% (inactive) and 109% (inactive)
12,CCOc1ccc2cc(-c3nn(CC4CCNCC4)c4ncnc(N)c34)ccc2c1,14.5% (inactive) and 11.9% (inactive)
13,Nc1ccc(N=Nc2ccc(S(=O)(=O)O)cc2)cc1S(=O)(=O)O,96.1% (inactive) and 105% (inactive)
14,CCN(CC)CCCC(CNc1ccnc2cc(Cl)ccc12)c1ccc(Cl)cc1 (stereo not given),1.49% (active) and 33.3% (inactive)
15,CN(C)c1ccc(/C=C(\C#N)c2ccccc2)cc1,13% (inactive) and 38.8% (inactive) and 28.7% (inactive)
16,CCC(=O)C(CC)c1cccc(OC)c1 (stereo not given),111% (inactive)
17,O=C(/C=C/c1ccccn1)c1ccccc1O,40.4% (inactive) and 48.2% (inactive)

# Same assay, conditions: 30 µM
row,SMILES,growth
1,CNC(=O)c1cc(Oc2ccc(CC(=O)Nc3cc(C(C)(C)C)nn3C)cc2)ccn1,64.6% (inactive)
2,CC(C)(C)c1cc(NC(=O)Cc2ccc(-c3cnc4cc(-c5cnn(CCN6CCOCC6)c5)ccc4n3)cc2)no1,9.72% (active)

# From PubChem BioAssay (NCI)
